From the supplement of paper PMC8047044

tested on: Neuro-2a; experiment: neurite formation score, plate-normalized to DMSO control mean 5.04 (score (0-8 scale)); higher = more or longer neurites; conditions: 0.1 µM
Method: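 Neuro-2a mouse neuroblastoma cells in PLL-coated 96-well plates were pre-treated for 1 h in DMEM(+) with each kinase inhibitor at 0.1 µM, then switched to serum-free DMEM(-) with inhibitor to induce neurite outgrowth and fixed about 2-3 h later. Three blinded observers scored neurite formation from 0 (no neurites) to 8 (long neurites on almost all cells).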

Row | Compound | neurite formation score
1 | CC1=C(C(=O)Nc2cc3cn[nH]c3cc2F)C(c2ccc(C(F)(F)F)cc2)CC(=O)N1 (configuration not stated) | 4.21
2 | CCCCCCCCCCCCCCCCCC(=O)OC[C@H](CO)OC(=O)CCCCCCCCCCCCCCCCC [1,2-Distearoyl-sn-glycerol] | 5.42
3 | CN1CCN(c2ccc3nc(-c4c(N)c5c(F)cccc5[nH]c4=O)[nH]c3c2)CC1 [Dovitinib (TKI-258, CHIR-258)] | 4.08
4 | CCCS(=O)(=O)Nc1ccc(F)c(C(=O)c2c[nH]c3ncc(-c4ccc(Cl)cc4)cc23)c1F [Vemurafenib (PLX4032, RG7204)] | 4.04
5 | Cc1nc(Nc2cnn(C3CCNCC3)c2)nc2c1N(C)C(=O)c1cc3ccccc3cc1N2C | 4.25
6 | CN(C[C@@H]1COCCO1)S(=O)(=O)Nc1ccc2ccc3ncc(-c4cnn(C)c4)cc3c(=O)c2c1 | 4.25
7 | Cn1c(=O)c(F)c(Nc2ccc(I)cc2F)c2c(=O)n(C[C@@H](O)CO)cnc21 | 4.42
8 | COc1ccc(-c2ccc3ncc4c(c3c2)n(-c2ccc(N3CCNCC3)c(C(F)(F)F)c2)c(=O)n4C)cn1 | 4.92
9 | CCOc1ccn(-c2ccc(F)cc2)c(=O)c1C(=O)Nc1ccc(Oc2ccnc(N)c2Cl)c(F)c1 | 4.21
10 | CS(=O)(=O)c1ccc(-c2cnc(N)c(C(=O)Nc3ccccc3)n2)cc1 | 3.04
11 | COc1ncc(-c2ccc3nccc(-c4ccnnc4)c3c2)cc1NS(=O)(=O)c1ccc(F)cc1F | 4.92
12 | Cc1cc(Nc2ncc(Cl)c(Nc3ccccc3S(=O)(=O)C(C)C)n2)c(OC(C)C)cc1C1CCNCC1 | 5.21
